Screens: PubChem, University of Kansas High Throughput Screening Laboratory
The full list was thinned out, with hits kept by preference.
Pf apPOL block – Pf-apPOL DNA polymerase inhibition; Recombinant Pf-apPOL, molecular beacon fluorescence, 1.5 h; inhibition, % at 10 µM; 210,000 compounds, 0.25% hits
mHTT-CaM PPI inh – mHTT-calmodulin interaction abrogation | P42858 | AlphaScreen His-mHTT/GST-CaM binding, luminescence | inhibition, % at 15 µM | 190,000 compounds, 3.6% hits | AID 1671202;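 also: 0% = both proteins with DMSO and 100% = one protein alone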
* marks the source's active call; other numbers are inactive results; . = not tested or not shown. Rule as the data show it: active = inhibition above about 50%; inactive = the rest.

SMILES	Pf apPOL block	mHTT-CaM PPI inh
c1ccc(-c2ccccn2)nc1	-5	.
O=C1c2cccc(Cl)c2C(=O)c2c1cccc2N1CCOCC1	10	88*
O=C(c1ccc([N+](=O)[O-])cc1)N1N=C(c2ccncc2)CC1(O)C(F)(F)F (stereo not given)	83*	5
O=C(c1ccccc1O)N1N=C(c2ccc(Cl)cc2)CC1(O)C(F)(F)F (stereo not given)	-1	59*
CN(C)C(=O)c1cccc(C(=O)N(C)C)n1	-4	-6
Cc1ccc(C)c(NC(=O)CCc2ccc3nc[nH]c3c2)c1	0	-4
Cc1cc2c(cc1C)N[C@]1(C[C@H]3CCC(=O)N4CC[C@@H](C1)[C@@H]34)C(=Nc1ccccc1C)N2	-5	48
Cc1ccc(NC(=O)c2ccc3c(c2)Sc2ncccc2C(=O)N3C)cc1	-4	-2
COc1ccc(OC)c(NC(=O)c2nc(C)oc2C)c1	5	-8
Cc1cc2c(cc1[N+](=O)[O-])OCCO2	-1	.
Cc1nc2c(C(=O)NCCc3ccccc3Cl)c[nH]n2c(=O)c1Cl	-15	57*
CCCc1cc(=O)[nH]c(SCC=Cc2ccccc2)n1	-13	.
O=C1OCCN1C(=O)[C@H]1[C@H](c2ccc(Cl)cc2)C(c2ccccc2)=NN1c1ccccc1	-8	-9
Nc1ccc2c(c1)C1C=CCC1C(c1ccc([N+](=O)[O-])cc1)N2 (stereo not given)	-3	98*
C=CCN1C(=O)C(=O)c2cc(Br)ccc21	3	9
CNc1ccc(C(=O)Nc2nc(C(C)(C)C)cs2)cc1[N+](=O)[O-]	-11	7
COc1cc(C(Nc2ccccn2)c2ccc3cccnc3c2O)cc(Br)c1OC (stereo not given)	-3	98*
COc1cc(OC)c(C2C(C#N)=C(N)SC(N)=C2C#N)cc1OC	.	71*
CC(C)C(=O)NC1CCc2[nH]c3cc(Cl)cc(Cl)c3c2C1 (stereo not given)	-2	68*
COc1cc(Sc2ccc(Cl)cc2)ccc1[N+](=O)[O-]	-6	.
CCOC(=O)CC1(NC(=O)N2CCCC2c2ccccc2Cl)CCCCC1 (stereo not given)	1	11
COC(=O)C12CC3CC(CC(NC(=O)c4ccc(Cn5ccnc5)cc4)(C3)C1)C2	-1	0
Cc1sc2ccn(C)c(=O)c2c1C(=O)N1CCN(c2cccc(Cl)c2)CC1	-1	96*
C#CC(C)(CC)OCC(O)CN1CCN(c2cccc(C(F)(F)F)c2)CC1 (stereo not given)	2	7
COc1ccc([N+](=O)[O-])cc1NCc1ccccc1F	-1	-46
SMILES	Pf apPOL block	mHTT-CaM PPI inh
CC(=O)Nc1ccc(S(=O)(=O)Nc2ccc3c(c2)OC(C)(C)O3)cc1	-1	4
O=C(c1cccc(F)c1)N(Cc1ccccn1)c1nc2c(Cl)cccc2s1	-1	-14
Cc1cc(C2C(C#N)=C(N)N(c3cccnc3)C3=C2C(=O)CCC3)c(C)s1 (stereo not given)	-4	-2
O=C(c1cccnc1)N1CCCC2(C1)Nc1ccccc1NC2=NCc1ccccc1 (stereo not given)	-5	46
Cc1cccc(CNC(=O)c2csc(-c3ccncc3)n2)c1	1	-2
O=C(C1CCCCC1)N1C[C@@H](n2cc(-c3ccc(F)cc3)nn2)[C@H](O)C[C@@H]1c1ccccc1	0	-3
CCN(CC)Cc1cc(Cl)c2cccnc2c1O	0	100*
CC[C@H]1C(c2cccc(C)c2)=NN(c2ccccc2)[C@@H]1CO	-8	-9
CC(C)C(=O)NCc1csc(C2CCCN(C(=O)CC3CCCCC3)C2)n1 (stereo not given)	-2	-6
COc1ccc(NC(=O)c2ncn[nH]2)c([N+](=O)[O-])c1	-3	100*
Cn1nc(COc2ccccc2)c2c1CCN(Cc1ccoc1)C2	2	67*
O=C(c1ccc(I)o1)N1CCc2ccccc2C1	-4	-4
COc1ccccc1NC(=O)c1cc(S(=O)(=O)NCCc2ccc(Cl)cc2)ccc1F	-4	-2
O=C(Cc1nc(-c2ccccc2)n[nH]1)Nc1ccc(F)cc1	2	-3
O=C(Cn1[nH]c2c(cnc3ccc(F)cc32)c1=O)Nc1ccc(Br)cc1	0	64*
CC(=O)N1CCc2ccccc2C1C(=O)N1CCN(C2CCCCC2)CC1 (stereo not given)	3	22
CCN1c2cc(C)ccc2-n2cccc2C12CCN(C(=O)Nc1cccc(OC)c1)CC2	4	56*
COc1cccc(C2C(=C(O)c3ccc(Br)cc3)C(=O)C(=O)N2CCN(C)C)c1 (stereo not given)	1	-3
CC(C)(Oc1ccc(Cl)cc1)C(=O)Nc1ccncc1	-2	-3
CCCNC(=O)Cn1cccc1-c1nc(-c2ccccc2)cs1	0	-5
COc1cc(OC)cc(C2=Cc3ccccc3C(CC(C)=O)N2c2ccc(C#CCCO)cc2)c1 (stereo not given)	-4	-9
Cc1c(Cl)cccc1N=Cc1nc(-c2ccccc2Br)oc1O	12	-1
CCOc1ccc(-c2cn3ccn(-c4cc(C)cc(C)c4)c(=O)c3n2)cc1	0	-3
COc1ccc(N2C(=O)CC(NCc3ccc4c(c3)OCO4)C2=O)cc1 (stereo not given)	-3	-2
CCCn1c(C2CCN(C(=O)Nc3ccc(C)cc3)CC2)cc(=O)n2nccc12	1	10
SMILES	Pf apPOL block	mHTT-CaM PPI inh
CNC(=O)c1ccc(Nc2nnc(-c3ccc(O)cc3)c3ccccc23)cc1	3	16
O=C1c2ccccc2-c2onc3c(N4CCOCC4)cc(Nc4ccc(F)cc4)c1c23	-1	63*
CC(C)(C)NC(=O)N1CCC(CNC(=O)c2ccc3nsnc3c2)CC1	0	-6
Cc1ccc(C(=O)Nc2cc(-c3ccccn3)no2)cc1F	-2	-7
Cc1ccc(C2=NN(C(=O)CN3CCOCC3)C(c3ccccc3F)C2)c(C)c1 (stereo not given)	0	24
Cc1nnc2sc(SCC(=O)Nc3cccc(C(F)(F)F)c3)nn2c1=O	0	99*
COc1cccc(C=Nc2cc(C)cc(C)c2O)c1O	-4	50*
COc1ccc(-c2nnc(NC(=O)c3ccc(S(=O)(=O)N(C)C)cc3)o2)cc1	-1	30
O=C(NCCCN1CCN(c2cccc(Cl)c2)CC1)C1(n2cccc2)CCCCC1	-13	98*
O=C(c1cc2cn(C3CCCC3)cc2s1)N1CCSCC1	-1	19
O=C(CSc1ncccn1)Nc1nccs1	-1	-17
Cc1cccc(NC(=O)c2cnn3c2NC(c2ccco2)CC3C(F)(F)F)c1C (stereo not given)	-4	14
O=[N+]([O-])c1ccccc1S(=O)(=O)Nc1ccc(Cl)c(Cl)c1	-11	5
Cc1ccc(C(=O)N2CCCC(COc3cccc(C(=O)NC4CC4)c3)C2)cc1F (stereo not given)	-2	8
O=C(CCSc1ccccc1)NCCOc1ccc(-c2ccccn2)nn1	3	100*
O=S(=O)(NC1CCCCC1)c1ccc2[nH]c3c(c2c1)CCCCC3	-3	95*
c1ccc(CCN2CCc3nc(N4CCN(c5ccccn5)CC4)ncc3C2)cc1	1	60*
Fc1ccc(CN2CCN(c3cnn4cnnc4c3)CC2)cc1	2	2
